This is a sample that favours compounds with a hit; in the whole collection about 4.4% have one here.
TRHR enhancer – allosteric enhancers of human TRH receptor; AID 493056; TRHR cells, fluo-8 calcium fluorescence, EC20 TRH enhancement; enhancement, % at 2 µM; P34981; hit rate 0.66% among 360,000; in the data active means enhancement above about 30%; further: 0% is about no effect
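TRHR-expressing cells loaded with fluo-8 calcium dye were read kinetically (ex 480/em 530) during compound addition, then stimulated with an EC20 of TRH (10 nM final). Enhancement of the Gq-mediated intracellular calcium response was scored.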
D1 antag – human D1 dopamine receptor antagonism; P21728; HEK293 TREx D1 cells, calcium flux, dopamine EC80; active compounds read low; activity change, negative = inhibition, % at 10 µM; hit rate 3.2% among 360,000; in the data active means activity change below about -30%; further: on the % scale 0 is the no-effect control and ±100 the full control effect
Target sequence (P21728 whole entry, looked up): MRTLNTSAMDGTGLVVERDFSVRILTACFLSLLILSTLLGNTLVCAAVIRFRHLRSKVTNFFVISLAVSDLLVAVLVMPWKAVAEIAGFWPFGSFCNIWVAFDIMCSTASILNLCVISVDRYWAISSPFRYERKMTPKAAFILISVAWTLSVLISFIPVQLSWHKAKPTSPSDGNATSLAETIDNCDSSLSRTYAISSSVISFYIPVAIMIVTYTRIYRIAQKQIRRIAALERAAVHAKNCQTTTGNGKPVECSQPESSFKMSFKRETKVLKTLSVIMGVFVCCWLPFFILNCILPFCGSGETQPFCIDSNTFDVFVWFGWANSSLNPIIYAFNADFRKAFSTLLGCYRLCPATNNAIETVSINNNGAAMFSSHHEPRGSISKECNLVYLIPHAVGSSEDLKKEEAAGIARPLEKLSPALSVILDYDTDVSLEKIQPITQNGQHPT
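Calcium flux readout: force-coupled, inducible Hek293 Trex D1 line, cells induced overnight at 30 C with tetracycline, dye-loaded 30–90 min at RT. Antagonism scored against EC80 dopamine challenge given 180 s after compound.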
TRHR agonist – activates the human TRH receptor. P34981. TRHR cells, calcium flux fluo-8, FDSS agonist mode. activation, % at 2 µM. hit rate 0.18% among 360,000. AID 493084; further: 0% is about no effect
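Read-out: compound-evoked intracellular calcium rise in TRHR cells, fluo-8 dye, kinetic FDSS fluorescence at 1 s/cycle following a 10-cycle baseline. Cells cultured overnight before dye loading (30 min–1.5 h, RT).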
USP1-UAF1 inh – blocks the human USP1/UAF1 deubiquitinase complex; O94782; recombinant USP1/UAF1, Ub-Rhodamine cleavage fluorescence; Potency, µM (titrated, usually from 57.1 µM), inactives show at the top dose activity change, negative = inhibition, usual class: inhibitors; hit rate 0.23% among 390,000; AID 743255; active means well fitted inhibition curve with a large enough effect; inconclusive means small, poorly fitted or top-dose-only effect; inactive means no such curve, though single readings can be large or run the other way; further: potency means the concentration at half of the fitted maximal effect; on the % scale 0 is the no-effect control and ±100 the full control effect; nearly all actives have a fitted effect of over 60% in size
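USP1/UAF1 complex (1 nM) preincubated 15 min at room temperature with compound, then Ub-Rho substrate (150 nM final) added. Kinetic fluorescence at 480/540 nm over 6 reads at 60 s intervals; 50 mM HEPES pH 7.8, 0.5 mM EDTA, 0.1 mg/ml BSA, 1 mM TCEP, 0.01% Tween-20.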
D1 PAM – potentiators of human D1 dopamine receptor; P21728; HEK293 TREx D1 cells, calcium flux, dopamine EC20 potentiation; potentiation, % at 10 µM; hit rate 0.036% among 360,000; AID 504651; in the data active means potentiation above about 30%; further: 0% is about no effect
D1 ag – agonists of human D1 dopamine receptor; P21728; HEK293 T-REx D1 cells, calcium flux, agonist mode; activation, % at 2 µM; hit rate 1% among 360,000; AID 504660; further: 0% is about no effect
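Tetracycline-induced HEK293 TREx D1 cells, force-coupled to calcium signalling, were dye-loaded with a no-wash calcium kit. Compound was pin-added after a 10 s baseline. Fluorescence was read kinetically at 1 cycle/s for 180 s, with calcium rises flagged as agonism.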
* hit, by the source's call; ? = inconclusive; . = no result given; ! = not active in a repeat. Unless noted, no stated cut-off is given here; in the data, active means activation above about 30%; inactive means the rest.

SMILES	TRHR enhancer	D1 antag	TRHR agonist	USP1-UAF1 inh	D1 PAM	D1 ag
COc1ccc2c(c1)CCc1c(C(=O)Nc3c(C)nn(Cc4ccc(Cl)c(Cl)c4)c3C)noc1-2	12	-4	-2	-12%	1	19
Cc1ccc(C)c(C(=O)COC(=O)CCN2C(=O)C3C4CCC(C4)C3C2=O)c1 (configuration not stated)	-1	-45*	0	-7%	-7	2
COc1cccc(NC(=O)CN(C)C(=O)c2cccc(S(=O)(=O)N3CCN(c4ccc(F)cc4)CC3)c2)c1	3	-34*	0	-21%	-12	7
COC(=O)CSc1nnc(Cc2ccccc2)n1-c1ccc(C)cc1	-3	12	0	-17%	-1	-2
CCCS(=O)(=O)c1nc(S(=O)(=O)c2ccc(C)cc2)c(N(C)Cc2ccccc2)s1	-7	-21	2	13%	-2	35*
Cc1cc(C)c2c(n1)SCC(=O)N2CC(=O)Nc1cccc(C)c1C	1	-4	0	?	5	2
Cc1cccc2c1N(Cc1ccccc1OCCC(C)C)C(=O)C2=O	-2	0	-2	?	-2	5
Cc1ccc(C)c(N2CCN(C(=O)c3cccn3-c3nnc(N4CCCCC4)s3)CC2)c1	-11	16	-1	-14%	-1	2
CCC1CCCCN1C(=O)Cn1c(=O)n(CCCCCC(=O)NCc2ccc(F)cc2)c(=O)c2sccc21 (configuration not stated)	19	-6	-1	-11%	-2	17
CCc1ccccc1NC(=O)Nc1ccc2snnc2c1	1	-19	2	-32%	-4	33*
CC(C)c1ccc(S(=O)(=O)N2CCN(CC(=O)Nc3ccc4c(c3)OCO4)CC2)cc1	-3	-30*	2	-18%	-6	6
COCCn1c(=NC(=O)c2nc3ccccc3s2)sc2cc(S(C)(=O)=O)ccc21	1	-85*	0	-13%	-4	0
Cc1nn(C)cc1CNC(=O)C1C2CCC(C2)C1C(=O)O (configuration not stated)	-2	-32*	1	.	-3	6
COc1ccccc1NS(=O)(=O)c1ccc(-c2cnc(C3CC3)o2)cc1	2	-25	0	-21%	-2	10
CCC(Oc1ccccc1F)C(=O)N1CCC(c2nc3ccccc3s2)CC1 (configuration not stated)	5	-18	-1	-11%	-2	36*
CCCCn1c(=O)c(F)cn(Cc2ccc(OC)c([N+](=O)[O-])c2)c1=O	-6	13	17	-16%	-5	75*
O=C(c1cnn(-c2ccccc2)c1)c1ccc2ccccc2c1O	12	-32*	0	-10%	10	5
Cc1nc(-c2ccccc2)sc1CCNC(=O)C(=O)Nc1ccc(F)c(Cl)c1	0	1	2	-13%	-4	7
O=C(c1ccc2c(c1)OCO2)N(c1ccccc1)C1C=CS(=O)(=O)C1 (configuration not stated)	-4	-40*	0	-12%	2	3
Cc1ccc(C(=O)N2CC(=O)Nc3ccc(Br)cc3C2c2ccc(F)cc2)cc1C (configuration not stated)	5	17	0	-8%	1	3
CC1=C(C(=O)N2CCN(c3cccc(C)c3C)CC2)C2(CCCCC2)OC1=O	14	22	0	-20%	-1	2
Cc1ccc(S(=O)(=O)N(C)C)cc1NC(=O)CSc1nnc(C2CC2)n1C1CC1	7	-68*	0	-7%	4	1
CCc1ccc(C(=O)NNc2ccc(F)cc2F)cc1	0	-51*	0	-7%	-7	0
CC(=O)c1cccc(NC(=O)/C(=C/c2ccco2)NC(=O)c2ccco2)c1	-2	11	0	-25%	38*	1
Cc1ccc2oc(=O)n(CC(=O)OCCC(C)C)c2c1	35*	-4	-1	-21%	-5	2
SMILES	TRHR enhancer	D1 antag	TRHR agonist	USP1-UAF1 inh	D1 PAM	D1 ag
O=C(CNCc1ccccc1Cl)Nc1ccc2c(c1)OCCO2	-1	-5	-1	-21%	4	9
CCNC(=O)C/C(C)=N/NC(=O)C1CCCCC1	-8	-2	0	-5%	-7	4
CN(CCC#N)C(=O)COC(=O)c1ccc(Cl)cc1O	-21	-34*	-1	-3%	-4	-1
CCN(CC)S(=O)(=O)c1ccc2c(c1)N(CC(=O)Nc1ccc(F)cc1F)C(=O)C1CCCN21 (configuration not stated)	1	-32*	0	0%	1	3
CCOC(=O)c1ccccc1NC(=O)C1CC(=O)N(C2CCCCC2)C1 (configuration not stated)	14	17	2	-24%	2	7
COc1ccc(NS(=O)(=O)c2ccc(N3CCCC3)c(N)c2)cc1	8	-6	-1	-12%	-6	38*
COc1ccc(NC(=O)CN(C)C(=O)c2ccccc2OC)cc1	35*	2	1	?	3	1
CCOc1ccc(-c2cc(CCCC(=O)NCCc3cc(OC)c(OC)c(OC)c3)no2)cc1	5	-3	-2	-19%	0	1
O=C1CCn2c1c(O)c1ccccc1c2=O	.	.	.	5µM*	.	.
COc1cc(/C=N/NC(=O)c2ccc(N)cc2)ccc1OC(=O)c1cccc(C)c1	-5	-41*	0	-7%	2	4
Cc1cccc(CSCCNC(=O)C2CCN(S(=O)(=O)Cc3ccccc3)CC2)c1	0	-14	0	?	-3	2
CCOC(=O)C1=C(CSc2nc(CC)c(C)cc2C#N)OC(N)=C(C#N)C1c1ccc(OC)cc1 (configuration not stated)	-9	4	2	?	-1	7
COc1ccccc1N1CCN(C(=O)C2CCN(S(=O)(=O)c3cnc[nH]3)CC2)CC1	3	12	1	?	1	2
CCOc1ccc(NC(=O)CCc2nc3cccnc3n2Cc2ccc(OC)cc2)cc1	-7	-8	1	-10%	-3	1
CCN1C(=S)SC(=O)C1=C1C=C(C)OC(C)=C1	0	6	1	-4%	3	1
CCOc1cc(C(=O)Nc2ccc(F)cc2)cc(Br)c1OC	6	-53*	2	-24%	-1	10
CC(=O)NNc1ncnc2c1cnn2-c1ccc(C)cc1	0	0	1	?	-2	4
CCCCCC(=O)C(=O)c1ccc(O)cc1O	34*	21	-1	-13%	1	3
COC(=O)CCC(=O)OC1(C)C(=O)C2=CN(Cc3ccc(OC)cc3)C(c3ccc(OC)cc3)=CC2=C(Br)C1=O (configuration not stated)	.	.	.	-22%	.	.
COc1ccc(-c2nnc(SCC(=O)Nc3ccc(C)c(Cl)c3)nc2-c2ccc(OC)c(OC)c2)cc1OC	-3	9	0	-11%	0	7
Cc1cccc(N2CCN(C(=O)C3CCN(C(=O)c4cc5sccc5n4C)CC3)CC2C)c1 (configuration not stated)	2	-29	1	2%	-2	21
Cc1ccc(CNC(=O)CCS(=O)(=O)c2ccc3c(c2)NC(=O)CO3)cc1	-11	9	0	-10%	-7	-1
Cc1ccc(NC(=O)Cn2c(=O)n(CCCCC(=O)NCCc3ccc(Cl)cc3)c(=O)c3ccccc32)cc1	17	-46*	0	-29%	2	-1

Compound activity as filed in PubChem BioAssay.
